Source: PMC4552634, “A New Set of Chemical Starting Points with Plasmodium falciparum Transmission-Blocking Potential for Antimalarial Drug Discovery” (PLoS ONE, 2015)
In all, about 13,000 compounds went through this assay and about 3,200 (25%) showed an effect of 50% or more. The list shows a part of the results.

What follows are compounds tested on P. falciparum stage V gametocytes. Settings: 48 h, 5 µM; inhibitor.
Design: BacTiter-Glo ATP luminescence viability of purified stage V gametocytes in 384-well plates, per cent inhibition versus DMSO

Compound | % Inhibition
COCCn1c(-c2cccc(Cl)c2)nn(-c2ccc([N+](=O)[O-])cc2Cl)c1=S [TCMDC-135130] | 91.77%
CC(=O)c1cc(N2CCCC2)ccc1N [TCMDC-125017] | -63.54%
CCc1cn2c3c(cc(C(=O)N[C@@H](Cc4ccccc4)[C@H](O)CNC4CCOCC4)cc13)N(CC(F)(F)F)S(=O)(=O)CC2 [TCMDC-135652] | 61.24%
Cc1cc(F)ccc1[C@H]1CNCCN1C(=O)N(C)[C@@H](C)c1cc(C(F)(F)F)cc(C(F)(F)F)c1 [TCMDC-138495] | 76.86%
c1ccc2c(c1)ncn2-c1ccnc(Nc2ccncc2)n1 [TCMDC-138908] | 15.51%
Cc1cccc2[nH]c(-c3cccc(-c4ccc(NC(=O)C(C)C(=O)NC(C)C)cc4)c3)nc12 (centres unmarked) [TCMDC-132149] | -14.66%
CCN1CCC(N(Cc2ccc(-c3ccc(C(F)(F)F)cc3)cc2)C(=O)Cn2c(SCc3ccc(F)cc3)nc(=O)c3c2CCC3)CC1 [TCMDC-140976] | 69.1%
Nc1nc(N)c2c(ccc3c2ccn3CC2CC2)n1 [TCMDC-123991] | 40.96%
COC(=O)[C@@H](NC(=O)[C@H](CC(C)C)Nc1ccc(C#N)c2ccccc12)c1ccc(O)cc1 [TCMDC-136622] | 62.67%
COc1ccc2nccc([C@@H](O)CN3CCC(NC(=O)C(c4cc5ccccc5o4)N4CCN(Cc5ccccc5)CC4)CC3)c2c1 (stereo partly drawn) [TCMDC-140988] | 30.33%
O=C1OC2(CCN(Cc3cccc(-c4ncc[nH]4)c3)CC2)CN1CCNCc1ccccc1 [TCMDC-136733] | -38.21%
CC1(C)N=C(N)N=C(N)N1OCCCc1ccccc1 [TCMDC-131689] | 3.846%
Cc1cc(C(=O)Nc2ccc(-c3ccccc3)cc2)no1 [TCMDC-124865] | 48.28%
Cc1cc(N2CCCC2)nc(/N=C(\N)Nc2cccc(C(F)(F)F)c2)n1 [TCMDC-138509] | 20.83%
CN(Cc1ccc(NC(=O)CCC2CCN(C(=O)/C=C/c3ccc(Cl)c(Cl)c3)CC2)cc1)C1CCOCC1 [TCMDC-140515] | 8.343%
CN1CCN(CCCN(Cc2cccc(-c3ccc(CNC4CCCC4)cc3)c2)C(=O)/C=C/c2ccccc2)CC1 [TCMDC-140544] | 99.25%
CCOc1cc(C)ccc1N1CCN(CCCCNC(=O)c2ccc(NC(=O)c3ccc(Cl)cc3)cc2)CC1 [TCMDC-138523] | 2.314%
Fc1ccc2[nH]c3c(NCCCN4CCOCC4)ncnc3c2c1 [TCMDC-124555] | -45.7%
CC1CCC(NC(=O)c2nn(-c3ccc(Cl)cc3)c(=O)c3ccccc23)CC1 (stereo not drawn) [TCMDC-124775] | -0.9327%
Cn1cc(CCNc2ccnc(N3CCC(c4ncc[nH]4)CC3)n2)c2ccccc21 [TCMDC-135120] | 26.64%
CCCOc1ccc(OCCCON2C(N)=NC(N)=NC2(C)C)cc1 [TCMDC-131737] | 9.517%
CN(C)CCNC(=O)c1ccc(-c2ccc3c(Nc4ccccc4)c(C(N)=O)cnc3c2)cc1 [TCMDC-138672] | 14.13%

Compound | % Inhibition
O=C(Nc1ccc(Cl)cc1)Nc1ccc(-c2ccc(-c3nc4ccccc4[nH]3)cc2)cc1 [TCMDC-133181] | -19.19%
COC(=O)Cn1c2ccccc2c2c(N)c(C(=O)OC)c(C)nc21 [TCMDC-131562] | 7.659%
CC(C)C[C@H](NC(=O)[C@H](Cc1ccccc1)N(C[C@H](Cc1ccccc1)NC(=O)OC(C)(C)C)C(=O)C(F)(F)F)C(=O)NC1CCN(Cc2ccccc2)CC1 [TCMDC-132059] | -19.61%
N#Cc1ccc(NC(=Nc2ccccc2Br)N(C2CCCCC2)C2CCCCC2)c(O)c1 [TCMDC-140131] | -34.98%
CN(Cc1cc(C(F)(F)F)cc(C(F)(F)F)c1)C(=O)C1CNCC1c1ccc(F)cc1 (stereo not drawn) [TCMDC-137553] | 10.31%
O=C(O[C@@H]1CN[C@H](C#Cc2cc3c(Nc4ccc5c(cnn5Cc5ccccc5)c4)ncnc3s2)C1)N1CCCC1 [TCMDC-135376] | 21.76%
COc1ccc(-c2ccccc2CNC2Cc3ccccc3C2)cc1S(=O)(=O)NCCN1CCCC1 [TCMDC-132211] | 56.67%
CN(C)CCCOc1ccccc1CN1CC[C@H](NC(=O)c2ccc(Cl)c(Cl)c2)C1 [TCMDC-140310] | -1.9%
O=C(Nc1cccc(C(F)(F)F)c1)NC1CCN(c2ccnc3ccccc23)C1 (centres unmarked) [TCMDC-133579] | -23.57%
COc1ccc(CNCc2ccc(F)cc2)cc1-c1ccc(S(=O)(=O)NCCN2CCCC2)s1 [TCMDC-132297] | 108.7%
CCCC(=O)Nc1ccc(OCCCCN(Cc2ccccc2C(F)(F)F)c2ccc(C(F)(F)F)c(C#N)c2)cc1 [TCMDC-133359] | 32.41%
COc1cccc(CN2CCCC(OC(c3ccc(F)cc3)c3ccc(F)cc3)C2)c1O (stereo not drawn) [TCMDC-136167] | -3.055%
CN1CCN(c2ccc(-c3cccc(NC(=O)c4ccc5ccccc5c4)c3)nn2)CC1 [TCMDC-125349] | 17.67%
COc1ccc2nc3cc(Cl)ccc3c(NCCCN3CCNCC3)c2c1 [TCMDC-137580] | 104.3%
CC(C)(C(=O)Nc1ccc(N2CCC3(CCCN(CC4CC4)C3)CC2)c(Cl)c1)c1cccc(C(F)(F)F)c1 [TCMDC-134639] | -12.77%
CCCc1cc(N2CCC(N3CCCC3)CC2)nc(Nc2ccc(OC)cc2)n1 [TCMDC-132387] | 2.102%
CCCc1cnc2nc(N)nc(N)c2c1C [TCMDC-138066] | 12.33%
CCCn1c(=N)c(C(=O)NCCc2ccccc2)cc2c(=O)n3cccc(C)c3nc21 [TCMDC-125084] | 4.719%
Oc1ccc(Cl)cc1CN1CCC(CCOC(c2ccccc2)c2ccc(Cl)cc2)CC1 (centres unmarked) [TCMDC-136035] | 13.31%
CCCNc1ccc2nccc(CCN3CCC(NCc4ccc5c(n4)NC(=O)CS5)CC3)c2n1 [TCMDC-141591] | 39.25%
O=C(c1csc(-c2cccnc2)n1)N1CCc2cc3nccc(N4CCN5CCC[C@H]5C4)c3cc21 [TCMDC-140044] | 44.75%
COC(=O)C1=CNC=C(C(=O)OC)C1c1ccc(Cl)c([N+](=O)[O-])c1 [TCMDC-125154] | -60.53%
